Measurements as given in PubChem BioAssay AID492953 (The Scripps Research Institute Molecular Screening Center, 2010).
Out of some 340,000 compounds screened, about 4,200 (1.2%) were called active.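 The calls were made as follows: active = inhibition above the mean of all tested compounds plus 3 SD (cut at about 24% in these data); inactive = the rest.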 The full list was thinned out, with actives kept by preference.

Target: Platelet-activating factor acetylhydrolase IB subunit alpha2 (Homo sapiens) (UniProt P68402)
Assay: inhibition of PAF acetylhydrolase 1b subunit 2 – biochemical, fluorescence polarization, human, primary screen (AID 492953);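 also: 0% = enzyme with DMSO and 100% = wells lacking PAFAH1B2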
Conditions: recombinant PAFAH1B2, FP-rhodamine activity probe, at 3.39 µM, active compounds read high

Sequence of Platelet-activating factor acetylhydrolase IB subunit alpha2 (Homo sapiens) (P68402 whole entry, looked up): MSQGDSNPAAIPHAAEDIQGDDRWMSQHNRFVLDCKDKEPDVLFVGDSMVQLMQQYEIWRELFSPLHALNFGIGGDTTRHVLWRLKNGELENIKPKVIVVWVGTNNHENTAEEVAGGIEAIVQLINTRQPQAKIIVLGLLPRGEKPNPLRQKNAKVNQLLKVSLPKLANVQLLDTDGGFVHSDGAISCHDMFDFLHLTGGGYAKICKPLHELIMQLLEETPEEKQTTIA

Structure (SMILES) | inhibition
CCCCN(C(=O)CSCc1ccc(C)cc1)c1c(N)n(Cc2ccccc2)c(=O)[nH]c1=O | 8.05% (inactive)
COc1cccc(C=CC(=O)C=CC=Cc2ccccc2)c1 | -1.3% (inactive)
C[C@@H](NC(=O)[C@@H]1Cc2ccccc2CN1)C(=O)NC1CCCC1 | 1.64% (inactive)
CCc1ccc(S(=O)(=O)Nc2cc3c(cc2N2CCCCC2)n(C)c(=O)c(=O)n3C)cc1 | 28.5% (active)
O=C(Nc1ccccc1)O/N=C1/CCCc2occc21 | 5.12% (inactive)
CCc1ccc(NC(=O)CN2C(=O)CSC2=O)cc1 | 4.64% (inactive)
Cc1ccc(S(=O)(=O)NCCC(c2ccccc2)c2ccccc2)cc1C(=O)O | 29% (active)
CCOc1ccc(CC(=O)NCCS(=O)(=O)N2CCN(c3ccccc3)CC2)cc1 | 1.28% (inactive)
Cc1ccc(S(=O)(=O)N2CCN(S(=O)(=O)N3CCOCC3)CC2)cc1 | 2.69% (inactive)
CC(=O)c1c(C)[nH]c(C(=O)Nc2cc(S(=O)(=O)N(C)C)ccc2C)c1C | 2.08% (inactive)
Cc1ccc(OCCNC(=O)CCNS(=O)(=O)c2ccc(Br)cc2)cc1 | 24.2% (active)
O=C1NC2(CCCCCC2)C(=O)N1CCS(=O)(=O)Oc1ccccc1 | 7.86% (inactive)
Cc1ccc(C(=O)OCC(=O)NCc2ccc3c(c2)OCO3)s1 | -1.11% (inactive)
CC1CN(Cc2ccccc2)C(=S)NC1=O (stereo not drawn) | 29.8% (active)
CCCc1[nH]nc2c1C(c1ccc(Br)s1)C(C#N)=C(N)O2 (stereo not drawn) | 19.3% (inactive)
O=C(CCS(=O)(=O)c1ccccc1)NC1CCCC1 | 5.22% (inactive)
COc1cc(C(=O)NCC2(c3ccccc3)CCCC2)ccc1OC(C)C | 69.7% (active)
Cc1ccc(S(=O)(=O)N2CCN(C(=O)CN3C(=O)NC(C)(c4ccc(Cl)cc4)C3=O)CC2)c(C)c1 (stereo not drawn) | 5.07% (inactive)
N#Cc1c(-c2ccccc2)nc(SCc2cccc(C(F)(F)F)c2)[nH]c1=O | 14.2% (inactive)
C=CCn1c(-c2ccc3[nH]c(C)c(C)c3c2)n[nH]c1=S | -1.88% (inactive)
O=C(NCCc1ccc(Cl)cc1Cl)c1cc([N+](=O)[O-])c[nH]c1=O | 57% (active)
CCOC(=O)N1CCN(c2cc(C)c([N+](=O)[O-])cc2F)CC1 | 6.77% (inactive)
CC(=O)COc1ccc2c(-c3ccccc3)cc(=O)oc2c1 | -1.64% (inactive)
COc1ccc(C(CNC(=O)c2cc(S(=O)(=O)Nc3cccc(C)c3)ccc2C)N2CCCC2)cc1 (stereo not drawn) | 4.75% (inactive)

Structure (SMILES) | inhibition
CSC1=NC2(C)CCCCC2C12C=CC(=O)C=C2 (stereo not drawn) | 24.6% (active)
Cc1ccc(C(=O)NCC(=O)OCC(=O)NC2CCCCCCC2)cc1 | -0.8% (inactive)
CC1CCCCC1NC(=O)COc1ccc(C#N)cc1 (stereo not drawn) | 2.44% (inactive)
COC(=O)c1sccc1NS(=O)(=O)c1ccc(F)cc1F | 0.87% (inactive)
CCCC(O)(c1ccccc1)C(c1ccccc1)c1ccccn1 (stereo not drawn) | 0.64% (inactive)
NNC(=O)CSc1nnc(-c2ccccc2)n1-c1ccccc1 | 17.7% (inactive)
COC(=O)C1=C(N)Oc2c(oc(CO)cc2=O)C1c1c(F)cccc1Cl (stereo not drawn) | 0.05% (inactive)
COc1ccccc1C(=O)NCC(=O)NCCSc1ccc(Br)cc1 | 27.3% (active)
O=C1NC[C@@H](c2ccccc2)OC(=O)[C@H](Cc2ccc(F)cc2)CC/C=C/C[C@H]1CC(=O)N(CCO)Cc1ccccc1 | 53.8% (active)
C=CCN(c1ccc(Cl)cc1)S(=O)(=O)c1cccc(C(=O)OCC(=O)N(C)C)c1 | 27.3% (active)
N#Cc1c(-c2ccc(F)cc2)nc(-c2ccccc2)[nH]c1=O | 1.36% (inactive)
CSc1ccc(S(=O)(=O)N2CCC(C(=O)NCCc3ccccc3)CC2)cc1 | 0.35% (inactive)
COc1ccc(C(=O)Nc2cccc(/C=C(/CCC(=O)O)c3nc4ccccc4s3)c2)cc1 | -1.28% (inactive)
COc1ccc(C(=O)NNC(=O)c2cc(C)[nH]n2)cc1 | 5.54% (inactive)
CCCS(=O)(=O)Nc1c(C(=O)O)[nH]c2ccccc12 | 1.36% (inactive)
CC(=O)Nc1ccc(S(=O)(=O)NCCc2ccccc2)cc1 | 3.04% (inactive)
CC1=NN(/C(=N\c2nnc(C)s2)Nc2ccccc2)[C@H](c2ccc(C)cc2)S1 | 6.77% (inactive)
CC(=O)N1CCN(S(=O)(=O)c2cccc(C(=O)NC3CCC(C)CC3)c2)CC1 (stereo not drawn) | 5.89% (inactive)
Cc1cccc(C=CC(=O)c2ccc(Cl)cc2)c1 | -1.7% (inactive)
CC(C)c1nc(CNC(=O)CC2C(=O)NCCN2Cc2cccc(F)c2F)cs1 (stereo not drawn) | 3.42% (inactive)
COc1cccc(CC(=O)OCC(=O)NCc2ccc3c(c2)OCO3)c1 | 8.95% (inactive)
CN(CC(=O)Nc1ccc(Cl)cc1)C(=O)CNC(=O)c1ccc2ccccc2c1 | 29% (active)
Nc1nc(SC23CC4CC(CC(C4)C2)C3)ns1 | 25.4% (active)
CCOC(=O)[C@H]1[C@H]2COc3ccccc3[C@@H]2N2C(=O)CN(Cc3ccccc3)C(=O)[C@@]12C | -3.13% (inactive)

Structure (SMILES) | inhibition
CCO/N=C(/C)c1c(O)cc(-c2ccccc2)n(-c2ccccc2)c1=O | 7.22% (inactive)
CC(=O)OCC(=O)C1(O)CCC2C3CC(C)C4=CC(=O)CCC4(C)C3C(O)CC21C (stereo not drawn) | 1.34% (inactive)
CSCc1cc(N2CCOCC2)nc(SCc2ccc(Cl)cc2Cl)n1 | 10.7% (inactive)
O=C(Cc1ccccc1)Nc1cccc(NC(=O)c2ccccc2)c1 | 3.28% (inactive)
CC(NC(=S)Nc1ccc(S(N)(=O)=O)cc1)c1ccc2c(c1)OCO2 (stereo not drawn) | 27.8% (active)
CCc1nnc(NC(=O)c2nc3nccc(C)n3n2)s1 | 7.37% (inactive)
CC(=O)NCC(=O)N(Cc1ccco1)C1(C(=O)NC2CCCC2)CCCCC1 | 1.82% (inactive)
COc1ccc(-c2csc3ncnc(N4CCN(S(=O)(=O)c5cccc(F)c5)CC4)c23)cc1 | 5.03% (inactive)
CC(=O)c1sc(NC(=O)CCN2C(=O)C3CC=CCC3C2=O)nc1-c1ccccc1 (stereo not drawn) | -3.33% (inactive)
CCCNC(=O)NC(=O)COC(=O)CC(NC(N)=O)c1ccc(Cl)cc1 (stereo not drawn) | 2.08% (inactive)
Nc1scc(-c2ccncc2)c1Cl | 89.9% (active)
COc1ccc(-c2cc(C(=O)NC(Cc3c[nH]c4ccccc34)C(=O)O)c(C)o2)cc1OC (stereo not drawn) | 9.21% (inactive)
Cc1cnc(NC(=O)CSc2nnc(-c3ccccc3)n2Cc2ccccc2)s1 | 7.97% (inactive)
C=CCC[C@H](Cc1ccc(F)cc1)C(=O)OC[C@@H](NC(=O)[C@@H](CC=C)CC(=O)N[C@H](CO)Cc1ccccc1)C(C)(C)C | 13.2% (inactive)
COc1ccc(OCC(=O)NCCS(=O)(=O)N2CCN(c3ccc(F)cc3)CC2)cc1 | -1.87% (inactive)
COc1cc(CC(=O)Nc2nc(-c3ccc(F)c(F)c3)cs2)cc(OC)c1OC | 1.73% (inactive)
Cc1ccc(NS(=O)(=O)c2ccc(N/N=C/c3ccccc3OCC(=O)O)c([N+](=O)[O-])c2)c(C)c1 | 4.33% (inactive)
CC1(C)Cc2ccccc2-c2[nH]c(=S)[nH]c(=O)c21 | 26.1% (active)
O=C(Oc1ccc2c(c1)CCC2)N1CCOCC1 | 2.56% (inactive)
COc1cc(Cl)c(C)cc1NC(=O)COC(=O)c1cc(SC)ccc1Cl | -3.93% (inactive)
COc1ccc(CNCCCNCc2ccc(OC)c(OC)c2)cc1OC | 2.53% (inactive)
CN(CCCNC(=O)CN1C(=O)CC(C)(C)S(=O)(=O)c2ccccc21)C1CCCCC1 | 5.24% (inactive)
CCOc1cc(/C=C(/C#N)c2ccc(Cl)cc2)cc(Cl)c1OCC(=O)O | 71.1% (active)
Cc1c(NS(=O)(=O)c2cccc(C(=O)Nc3ccc(SC(F)F)cc3)c2)c(=O)n(-c2ccccc2)n1C | 5.1% (inactive)

Structure (SMILES) | inhibition
Cc1ccc(NC(=O)N2CCSc3ccccc32)cc1 | 7.44% (inactive)
CN(Cc1cc2cc(F)ccc2[nH]1)Cc1nc(-c2cnccn2)no1 | 3.21% (inactive)
CCCCNC(=O)N1CCN(S(C)(=O)=O)CC1 | 3.98% (inactive)
Cc1ccc(S(=O)(=O)N(CCCN(C)C)Cc2ccc3c(c2)OCO3)cc1 | 1.52% (inactive)
CN(O)C(=S)c1ccccc1 | -1.16% (inactive)
CCCC1OC23CCCCC2C(C#N)(C#N)C1(C#N)C(=N)O3 (stereo not drawn) | 29.1% (active)
CC(NC(=O)COC(=O)c1cc(=O)[nH]c2ccccc12)c1ccccc1 (stereo not drawn) | 6.8% (inactive)
COC(=O)[C@@]1(C)[C@H]2C(=O)N(Cc3ccccc3)C(=O)[C@H]2[C@H]2CN=C(SCC3CC3)N21 | 2.74% (inactive)
COc1cccc(CNn2cn[nH]c2=S)c1OCc1ccccc1 | 0.39% (inactive)
O=c1[nH]c(/C=C/c2cccc(Br)c2)nc2ccccc12 | 1.93% (inactive)
COc1ccc(CCNS(=O)(=O)c2cccc([N+](=O)[O-])c2)cc1 | 13.1% (inactive)
O=c1[nH]c(CCl)nc2cc(-c3ccc(Cl)cc3)sc12 | 43.4% (active)
CC(=O)Nc1ccc(S(=O)(=O)NC2(C(F)(F)F)C(=O)Nc3c2c(=O)[nH]c(=O)n3Cc2ccccc2)cc1 (stereo not drawn) | 24.4% (active)
O=C(CC(=O)c1cccnc1)c1ccccc1 | 0.07% (inactive)
CC(OC(=O)/C=C/c1ccccc1)C(=O)NC1CCCCC1C (stereo not drawn) | 1.18% (inactive)
O=S(=O)(Nc1ncnc2sccc12)c1cccc(F)c1 | -0.25% (inactive)
Cc1ccc(S(=O)(=O)n2nc(OC(=O)C(C)(C)C)cc2N)cc1 | 24.3% (active)
CC1CCC(NC(=O)CNC(=O)c2ccc3ccccc3c2)CC1 (stereo not drawn) | 7.58% (inactive)
COc1ccc(/C=N/N(C)C2=NS(=O)(=O)c3ccccc32)cc1OC | 12% (inactive)
CCOc1cc(/C=N/NC(=O)c2cccc(S(=O)(=O)N3CCOCC3)c2)ccc1OCC(=O)N(C)C | 2.5% (inactive)
CC1CN(Cc2ccco2)C(=S)N(c2ccccc2)C1=O (stereo not drawn) | 5.61% (inactive)
